According to PubChem BioAssay AID602292 (National Center for Advancing Translational Sciences (NCATS), 2012):
The campaign covered roughly 1,300 compounds. About 380 (29%) were called active. Roughly 37% stayed inconclusive and do not appear here. The call rests on the fitted dose curve; in most records, active means well fitted inhibition curve with a large enough effect; inconclusive means small, poorly fitted or top-dose-only effect; inactive means flat fitted curve, though single readings scatter. The list shows a part of the results.

The molecules below were run against Thyrotropin receptor (Homo sapiens) (UniProt P16473) (assay: qHTS for antagonists of the Thyroid Stimulation Hormone Receptor: Hit Validation in Primary Screen). Details: TSHR-expressing cells, cAMP antagonist mode; series mostly up to 58 µM; activity change, negative = inhibition: at the top concentration.
In short: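 TSHR-expressing cells were pretreated with compound, then stimulated with TSH at EC80 (4nM final) for 2 hours at 37 deg C. Cellular cAMP measured by competitive HTRF (anti-cAMP cryptate, cAMP-d2) after 30 min at room temperature.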
Further: nearly all actives have a fitted effect of over 80% in size.
On the % scale 0 is the no-effect control and ±100 the full control effect; potency means the concentration at half of the fitted maximal effect.
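Wherever activity change, negative = inhibition is given: cAMP by competitive HTRF where cellular cAMP lowers the 665 nm FRET signal.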

Thyrotropin receptor (Homo sapiens), sequence (P16473 whole entry, looked up): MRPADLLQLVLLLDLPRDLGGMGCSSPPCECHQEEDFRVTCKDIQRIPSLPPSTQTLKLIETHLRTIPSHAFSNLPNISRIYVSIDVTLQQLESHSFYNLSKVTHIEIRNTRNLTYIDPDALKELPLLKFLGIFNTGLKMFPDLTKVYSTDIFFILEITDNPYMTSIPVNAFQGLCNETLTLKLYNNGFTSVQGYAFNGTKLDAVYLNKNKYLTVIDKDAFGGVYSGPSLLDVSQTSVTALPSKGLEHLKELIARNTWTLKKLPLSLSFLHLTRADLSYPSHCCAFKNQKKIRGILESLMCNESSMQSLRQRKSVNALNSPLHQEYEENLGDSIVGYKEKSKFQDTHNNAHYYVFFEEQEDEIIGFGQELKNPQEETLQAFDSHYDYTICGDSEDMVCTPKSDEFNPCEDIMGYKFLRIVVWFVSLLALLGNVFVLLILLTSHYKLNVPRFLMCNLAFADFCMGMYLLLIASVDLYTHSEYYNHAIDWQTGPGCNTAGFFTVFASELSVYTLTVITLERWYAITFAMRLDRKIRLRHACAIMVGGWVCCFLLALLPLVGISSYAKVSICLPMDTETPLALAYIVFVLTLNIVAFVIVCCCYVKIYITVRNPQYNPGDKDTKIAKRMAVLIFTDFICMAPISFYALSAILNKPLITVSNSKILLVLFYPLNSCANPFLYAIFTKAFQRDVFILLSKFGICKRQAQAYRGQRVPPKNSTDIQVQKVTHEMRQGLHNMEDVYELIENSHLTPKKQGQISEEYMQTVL

SMILES	activity change, negative = inhibition	Potency
CCN(CC)c1ccc2nc3ccccc3[n+](CC)c2c1		13.5 µM (active)
COc1cc(/C=C(\C#N)c2nc3ccccc3s2)cc([N+](=O)[O-])c1O		7.57 µM (active)
CN(Cc1ccco1)S(=O)(=O)c1csc(C(N)=O)c1	-3.34% (inactive)	
CCCn1c(=O)c2[nH]c(C3CCCC3)nc2n(CCC)c1=O	-2.13% (inactive)	
Cc1onc(-c2ccccc2)c1NC(=O)N(Cc1ccccc1)C(C)C	-7.43% (inactive)	
COc1ccc(CCNC(=O)c2cccc3c2C(=O)N(C2CCCCC2)C3)cc1OC	-8.96% (inactive)	
CCOC(=O)c1c(S(=O)(=O)NCC(=O)Nc2cccc(C)c2C)c(C)n(C)c1C	-1.33% (inactive)	
COc1ccc(N2CCN(C(=O)[C@H](C)NC(=O)c3ccccc3Cl)CC2)cc1	-4.81% (inactive)	
O=C(CSc1ccccn1)Nc1cccc2ccccc12	-7.49% (inactive)	
O=c1c2nncn2c2cccnc2n1CCNc1ncc(C(F)(F)F)cc1Cl	-4.18% (inactive)	
O=S(=O)(C/C(=C/CO)S(=O)(=O)c1ccccc1)c1ccccc1	-9.77% (inactive)	
O=C(O)c1ccc(CNC(=O)c2ccc3c(c2)C(=O)N(Cc2cccnc2)C3=O)cc1	-5.76% (inactive)	
CCCn1c(COc2ccccc2OC)nc2ccccc21	-5.21% (inactive)	
CCCNc1c(NS(=O)(=O)c2ccc(Br)cc2)c(=O)oc2ccccc12	-1.84% (inactive)	
COc1ccc(-c2nc(CS(=O)CC(=O)NCc3ccccc3)c(C)o2)cc1OC (stereo not drawn)	-10.3% (inactive)	
CC(Oc1ccc(Cl)cc1Cl)c1nc(-c2ccc(NC(=O)c3cccnc3)cc2)no1 (stereo not drawn)		21.3 µM (active)
CSCCCNC(=O)c1ccc(OC2CCN(C(=O)c3cccnc3)CC2)cc1	-5.76% (inactive)	
CCOC(=O)c1[nH]c2cc(OC)c(OC)cc2c1NC(=O)c1ccc2c(c1)OCO2	-2.79% (inactive)	
Cc1ccc(S(=O)(=O)/N=C2\C=C(Nc3cccc(C(=O)O)c3)C(=O)c3ccccc32)c(C)c1		30.1 µM (active)
COc1cc(NS(=O)(=O)c2ccc(NC(=O)c3ccc(F)cc3)cc2)ncn1	-8.18% (inactive)	
Cc1cc(C(=O)NC2CCCc3c2cnn3-c2ccc(C(C)(C)C)cc2)nn1C (stereo not drawn)		30.1 µM (active)
Cc1cc(/C=C2\Sc3ccccc3N2C)cc(C)[n+]1CC1CCCO1 (stereo not drawn)		30.1 µM (active)
Cc1ccc(NC(=O)Nc2ccc3c(c2)N(C)C(=O)CS3)cc1C		30.1 µM (active)
COc1cccc(COc2cc3ccccc3nc2C)c1		23.9 µM (active)
Cc1ccc(SCC(=O)NCc2ccccc2C)cc1	-8.01% (inactive)	

SMILES	activity change, negative = inhibition	Potency
Nc1ccn(Cc2ccccc2F)n1	-2.59% (inactive)	
CC1CCCC(N2CCN(S(=O)(=O)c3ccccc3)CC2)C1 (stereo not drawn)	-2.71% (inactive)	
CC(C)Cc1ccc(C(C)C(=O)Nc2nccs2)cc1 (stereo not drawn)	-12.1% (inactive)	
N#C/C(=N\Nc1ccc(S(=O)(=O)N2CCc3ccccc32)cc1)C(N)=S		9.53 µM (active)
O=C(Nc1cccc(S(=O)(=O)Nc2ccc(Cl)cc2)c1)c1ccc2c(c1)OCCO2		16.9 µM (active)
CCOc1ccccc1N1CCN(C(=O)CCCN2C(=O)c3cccc4cccc(c34)C2=O)CC1		30.1 µM (active)
COCCNC(=O)CN1C(=O)c2cccc3cccc1c23	-3.72% (inactive)	
COC(CNC(=O)c1cn(C)c2ccc(S(=O)(=O)N3CCOCC3)cc2c1=O)OC	-4.75% (inactive)	
COC(=O)c1sc(NC(=O)C(C)C)c(C(=O)OC)c1C	-4.29% (inactive)	
CN(C(=O)CN1C(=O)/C(=C/c2ccccc2Cl)SC1=S)C1CCS(=O)(=O)C1 (stereo not drawn)	-8.35% (inactive)	
CCc1ccc(-c2cc(C)no2)cc1S(=O)(=O)N1CCN(c2ccccn2)CC1		30.1 µM (active)
O=C(NC1CCOc2ccccc21)c1ccccn1 (stereo not drawn)	-1.38% (inactive)	
CC1=C(C(=O)N2CCCC(N3CCN(c4ccccc4C)CC3)C2)OCCO1 (stereo not drawn)	-5.88% (inactive)	
COC(=O)c1sc(-c2ccc(C(C)(C)C)cc2)cc1NC(=O)/C=C/C(=O)O		26.9 µM (active)
COc1ccc(CCNc2ncnc3sc(C)cc23)cc1OC		19 µM (active)
O=C(NC(Nc1nc2ccc([N+](=O)[O-])cc2s1)(C(F)(F)F)C(F)(F)F)c1cccnc1		7.57 µM (active)
Cc1cccc(C)c1OCCCn1ccnc1	-4.81% (inactive)	
CCOC(=O)C1(CCOc2ccccc2)CCN(Cc2cccc(OC)c2O)CC1	1.47% (inactive)	
COc1ccccc1CNS(=O)(=O)c1ccc(-n2cccn2)cc1	-5.7% (inactive)	
CC[C@@H](C(=O)[C@@H](C)[C@@H](O)[C@H](C)CCc1ccc(C)c(O)c1C(=O)O)[C@H]1O[C@](CC)([C@H]2CC[C@](O)(CC)[C@H](C)O2)C[C@@H]1C		4.78 µM (active)
Cc1ccc(CCNC(=O)CN2C(=O)COc3ccc(S(=O)(=O)N4CCC(C)CC4)cc32)cc1	-3.95% (inactive)	
CN(CC(=O)Nc1ccccc1C(F)(F)F)Cc1c(O)ccc2ccccc12	-3.28% (inactive)	
Cc1nn(Cc2ccc(Cl)cc2)c(C)c1NC(=O)c1noc2c1CCc1ccccc1-2		16.9 µM (active)
COc1ccc(NC(=O)CSc2nc3[nH]c(=O)[nH]c(=O)c3s2)cc1OC	2.97% (inactive)	
CCOc1ccc(C2NC(=O)c3ccccc3O2)cc1OC (stereo not drawn)	-2.79% (inactive)	

SMILES	activity change, negative = inhibition	Potency
Cc1ccc(-c2cnc(C3CC3)o2)cc1S(=O)(=O)Nc1ccccc1		30.1 µM (active)
Cc1ccc(CNS(=O)(=O)c2ccc(CN3C(=O)c4cccnc4C3=O)s2)o1	-5.65% (inactive)	
COC(CNC(=O)c1ccc(Cn2c(=S)[nH]c3cc4c(cc3c2=O)OCO4)cc1)OC	-5.19% (inactive)	
Cc1cccc(C)c1NC(=O)N1CCC(C(=O)c2ccc(F)cc2)CC1	-1.04% (inactive)	
CCc1ccc(NS(=O)(=O)c2cc3[nH]c(=O)c(=O)[nH]c3cc2C)cc1	-0.0576% (inactive)	
O=C1OC(CC(=O)N(Cc2nnc(-c3ccc(Cl)cc3)o2)C2CC2)c2ccccc21 (stereo not drawn)	-6.17% (inactive)	
Cc1cc(C)c(C2=NOC3C4CCC(C4)C23)c(C)c1 (stereo not drawn)	-7.2% (inactive)	
O=C(Nc1cccc2ccccc12)c1ccccc1	-10.5% (inactive)	
Cc1cc(=O)oc2ccc(OCc3ccccc3)cc12	-1.67% (inactive)	
O=C(O)c1nn(CC(=O)N2CCN(c3ncc(C(F)(F)F)cc3Cl)CC2)c(=O)c2ccccc12		21.3 µM (active)
Cc1nc2ccccc2n1CCOc1ccccc1	-5.04% (inactive)	
O=C(Nc1ccc2oc(-c3ccccc3F)nc2c1)c1ccc2c(c1)OCCO2		30.1 µM (active)
Cc1cccc(NC(=O)CCN2CCN(C)CC2)c1	-2.77% (inactive)	
Cc1ccc(C)c(N2CCN(S(=O)(=O)c3ccc4c(c3)CC(C)N4C(=O)C3CC3)CC2)c1 (stereo not drawn)	-11.4% (inactive)	
O=C(/C=C/c1ccc(Cl)cc1Cl)NCCSCc1ccccc1		21.3 µM (active)
Cc1ccc(-n2[nH]c(C)c(/C=N/Nc3ccc([N+](=O)[O-])cc3[N+](=O)[O-])c2=O)cc1C		2.39 µM (active)
CN1/C(=C/C(=O)c2nc(S(C)(=O)=O)ncc2Cl)C(C)(C)c2ccccc21		21.3 µM (active)
Cc1ccc(S(=O)(=O)NCCNc2ccc([N+](=O)[O-])cc2)cc1	-6.89% (inactive)	
COc1ccc(NC(=S)N(CCCN2CCOCC2)C(C)c2cc3cccc(OC)c3o2)cc1 (stereo not drawn)	0.0576% (inactive)	
O=C(Nc1ccc(Br)cc1)c1cccc(S(=O)(=O)Nc2cnc3ccccc3c2)c1		21.3 µM (active)
CC(=O)c1ccc(NC(=O)C(C)N(C)CC(=O)Nc2ccc(N3CCOCC3)cc2)cc1 (stereo not drawn)	-4.26% (inactive)	
Cc1ncsc1CCOC(=O)C1C2CC3CC(C2)CC1C3 (stereo not drawn)		30.1 µM (active)
Cc1ccccc1-n1nnnc1SC1CCOC1=O (stereo not drawn)	0.576% (inactive)	
c1ccc(CNc2ncnc3scc(-c4cccs4)c23)nc1		21.3 µM (active)
Cc1ccc(C(=O)N2c3ccccc3N(Cc3ccccc3)C(=O)C2(C)C)cc1		16.9 µM (active)

SMILES	activity change, negative = inhibition	Potency
O=C(O)c1ccc(Cl)cc1Nc1nc2cc(Cl)ccc2o1		26.9 µM (active)
OCCSc1nnc(Nc2ccccc2)s1	-10.8% (inactive)	
O=c1[nH]cccc1-c1nc2ccccc2n1Cc1ccc(F)cc1	-9.22% (inactive)	
O=C(Nc1ccncc1)C1CCN(S(=O)(=O)c2cccc(C(F)(F)F)c2)CC1	-5.39% (inactive)	
O=C(CSc1ncnc2ccccc12)c1ccc2c(c1)OCCO2		26.9 µM (active)
N#C/C(=N\Nc1cccc([N+](=O)[O-])c1)C(=O)c1ccc(Br)cc1		15.1 µM (active)
O=C(CSc1nnc(NC(=O)c2cccc(Br)c2)s1)NCC1CCCO1 (stereo not drawn)	-5.53% (inactive)	
Cc1ccc(C2(c3ccc(C)cc3)CC2C(=O)Nc2ccc([N+](=O)[O-])cc2O)cc1 (stereo not drawn)		19 µM (active)
CC(=O)N1c2ccc(S(=O)(=O)N(C)CC(=O)N(C)Cc3ccccc3)cc2CC1C (stereo not drawn)	-5.7% (inactive)	
Cc1sc(N/N=C/c2cccnc2)nc1-c1ccccc1		23.9 µM (active)
COc1ccc(NC(=O)CCNS(=O)(=O)c2ccc3c(c2)CC(C)N3C(C)=O)cc1 (stereo not drawn)	-2.68% (inactive)	
O=[N+]([O-])c1cc(Br)c(O)c(/C=N/Nc2nc3ccccc3s2)c1		2.39 µM (active)
CC1=NN(C(N)=S)C(=O)C1N=Nc1ccc(Cl)cc1Cl (stereo not drawn)		30.1 µM (active)
CC(C)C(=O)Nc1c(-c2ccc(Cl)cc2)c(=O)c2ccccc2n1C	-7.38% (inactive)	
CCCn1nc([N+](=O)[O-])c(C(C#N)c2nc3ccccc3o2)c(Cl)c1=O (stereo not drawn)		6.01 µM (active)
CS(=O)(=O)N(Cc1ccccc1)c1ccc(C(=O)N2CCN(c3cccc(Cl)c3)CC2)cc1	-7.49% (inactive)	
O=C(Nc1nnc(S(=O)(=O)N2CCCC2)s1)c1ccccc1F	-9.65% (inactive)	
Cc1ccccc1CS(=O)(=O)c1nnc([C@H](Cc2ccccc2)NC(=O)OC(C)(C)C)o1		37.9 µM (active)
CCCC(=O)Nc1nnc(CCc2ccccc2)s1	-2.28% (inactive)	
CCc1nn(CC(=O)N2CCCCCC2)c(=O)c2cc3ccccc3n12	-6.57% (inactive)	
O=C(NCCCN1CCOCC1)c1ccc2c(c1)N(Cc1ccc(Cl)cc1)C(=O)c1ccccc1S2=O (stereo not drawn)	-1.04% (inactive)	
CCn1nc(C)c(CN2CCCC(CNS(=O)(=O)c3ccc(OC)cc3)C2)c1C (stereo not drawn)	-7.72% (inactive)	
O=C(NCc1ccc(F)cc1)c1ccncc1	-3.08% (inactive)	
